Compound activity from PubChem BioAssay.
HPGD block: blocks human HPGD enzyme activity; P15428; purified HPGD, NADH fluorescence kinetic, PGE2 substrate; Potency, µM, for inactives: at the highest dose activity change, negative = inhibition, most hits filed as inhibitors; 150,000 tested, 4.3% active; AID 894; active means well fitted inhibition curve with a large enough effect, not every such curve was filed as active; inconclusive means small, poorly fitted or top-dose-only effect, or another doubt; inactive means no such curve, though single readings can be large or run the other way
Target sequence (P15428 whole entry, looked up): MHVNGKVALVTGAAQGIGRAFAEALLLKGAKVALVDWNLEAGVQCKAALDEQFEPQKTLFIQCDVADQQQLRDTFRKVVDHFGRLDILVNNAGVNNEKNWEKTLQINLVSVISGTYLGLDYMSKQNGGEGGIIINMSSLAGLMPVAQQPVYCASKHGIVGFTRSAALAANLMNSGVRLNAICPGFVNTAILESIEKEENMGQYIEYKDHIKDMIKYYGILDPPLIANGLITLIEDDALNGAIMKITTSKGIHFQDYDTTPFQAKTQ
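NADH formation kinetics: reaction with 30 uM PGE2 and 1 mM NAD+ (final), 20 nM enzyme, Tris-HCl pH 8 with Tween 20, after 15 min compound preincubation at room temperature. Fluorescence change, last versus first of five reads.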
Lamin A splicing: LMNA splicing modulation. 200,000 tested, 0.01% active. AID 1487. Potency, µM (doses to about 46.1 µM), without a hit: at the top dose ratio change, negative = inhibition, most hits filed as inhibitors. HeLa LMNA splicing GFP/RFP minigene ratio, 48 h; active means well fitted inhibition curve with a large enough effect in the signal ratio, with a control signal flat, not every such curve was filed as active; inconclusive means small, poorly fitted or top-dose-only effect, or effect the other way, or a change in a side signal; the % refers to the signal ratio
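S3 HeLa stable clones carrying a lamin A-EGFP splicing minigene plus DsRed2 were seeded at 600 cells/well in Opti-MEM with 2% FBS, pin-dosed and incubated 48 h at 37°C. Acumen cytometry (488 nm) gave the GFP/RFP total-intensity ratio.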
ALDH1A1 inh: blocks purified human ALDH1A1 activity; Purified ALDH1A1, NADH fluorescence, propionaldehyde substrate; 220,000 tested, 7.3% active; AID 1030; P00352; Potency, µM (series often up to 75.3 µM), for the others: top-dose activity, negative = inhibition, most hits filed as inhibitors; active means well fitted inhibition curve with a large enough effect, not every such curve was filed as active; inconclusive means small, poorly fitted or top-dose-only effect, or another doubt; inactive means no such curve, though single readings can be large or run the other way;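 further: plate controls were no enzyme wells and a reference inhibitor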
Target sequence (P00352 whole entry, looked up): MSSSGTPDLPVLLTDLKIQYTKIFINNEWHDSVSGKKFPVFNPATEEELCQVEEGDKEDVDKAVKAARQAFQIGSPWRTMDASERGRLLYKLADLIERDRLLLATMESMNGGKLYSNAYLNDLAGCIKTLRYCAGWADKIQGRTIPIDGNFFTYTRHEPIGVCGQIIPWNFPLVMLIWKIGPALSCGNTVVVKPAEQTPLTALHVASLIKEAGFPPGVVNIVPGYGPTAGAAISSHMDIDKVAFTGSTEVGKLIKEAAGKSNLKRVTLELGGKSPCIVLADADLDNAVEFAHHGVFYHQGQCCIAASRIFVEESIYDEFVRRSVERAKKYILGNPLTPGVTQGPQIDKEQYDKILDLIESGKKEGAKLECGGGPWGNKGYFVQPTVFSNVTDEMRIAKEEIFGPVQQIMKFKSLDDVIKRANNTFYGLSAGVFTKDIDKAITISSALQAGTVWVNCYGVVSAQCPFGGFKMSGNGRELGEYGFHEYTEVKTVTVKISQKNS
KinaseGlo FLuc: blocks Kinase-Glo luciferase, a counter-screen artifact | Q27757 | Kinase-Glo luciferase, ATP luminescence, 8 min | Potency, µM (top dose mostly 38.3 µM), without a hit: at the top dose activity change, negative = inhibition, actives largely listed as inhibitors | 200,000 tested, 0.28% active | AID 1379; further: nearly all actives have a fitted effect of over 60% in size
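Compounds were added to a substrate mix at pH 7.2 (50 mM imidazole, 10 uM ATP, within the enzyme's linear range), followed by Kinase-Glo detection reagent; luminescence was measured after 8 minutes at ambient temperature.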
IMPase Li inh: cell-permeable IMPase inhibitors with lithium potentiation; CHO-M1 cells, IP1 TR-FRET (IP-One), carbachol + lithium; Potency, µM (series often up to 59.4 µM), without a hit: at the highest dose activity, negative = IMPase inhibition, hits mostly inhibitors; 210,000 tested, 0.35% active; AID 1457;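 further: IP1 builds up when IMPase is blocked and the TR-FRET signal falls; plate controls were basal vehicle for no effect and high inhibitor control for full effect; nearly all actives have a fitted effect of over 50% in size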
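Lithium-sensitised IP1 accumulation assay; M1-expressing CHO cells treated 30 min at 37C with compound. Competitive antibody detection by time-resolved FRET followed a 10 min room-temperature lysis step.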
Numbers without * were called inactive; ? = inconclusive; . = no result given; ! = a repeat was not active; [ ] = dose if it differs, or a comment. Rows were chosen to be rich in hits. Some 9% of all compounds tested hit in one or more screens of this group. Unless noted, the call rests on the fitted dose curve; in most records, active means well fitted curve in the direction sought with a large enough effect; inconclusive means small, poorly fitted or top-dose-only effect, or another doubt; inactive means no such curve, though single readings can be large; an effect the other way counts as inactive or inconclusive. Unless noted, on the % scale 0 is the no-effect control and ±100 the full control effect; potency means the concentration at half of the fitted maximal effect.

SMILES	HPGD block	Lamin A splicing	ALDH1A1 inh	KinaseGlo FLuc	IMPase Li inh
CNCCc1c[nH]c2ccccc12	.	-25.2%[46 µM]	17.8µM*	-1.8%	8.8%
C=CC(N)=O	-3.1%	.	24.8%	.	2.7%
O=C(C[N+]12CCC(CC1)C(CO)C2)c1ccc([N+](=O)[O-])cc1 (stereo unspecified)	.	?	-11.4%	10.0%	0.6%
CN1C(=O)C(=Cc2ccc(-c3cccc(Cl)c3)o2)C(=O)N(C)C1=O	7.94µM*	-7.5%	?	-11.1%	-14.5%
O=c1[nH]c(=O)n(Cc2ccco2)c(O)c1C=NCCN1CCOCC1	-12.2%	1.9%	-14.1%	0.1%	6.1%[38.3 µM]
CC(=O)[C@@H]1CC[C@H]2[C@@H]3CC[C@@H]4CC(=O)CC[C@]4(C)[C@H]3CC[C@]12C	.	.	?	.	1.3%
O=c1[nH]c(=O)n(CCC2=CCCCC2)c(O)c1C=NCCN1CCNCC1	-4.8%	11.8%	14.1µM*	-1.5%	10.4%[38.3 µM]
CCCN(CCC)[C@@H]1CCc2c(OC)cccc2[C@@H]1C	2.2%	.	-1.9%	-0.7%	5.1%
O=C1NC(=O)C(=Cc2csc3ccccc23)C(=O)N1	.	.	10µM*	.	.
CCN(CC)c1ccc(/C=C2\C(=O)NC(=O)N(Cc3ccco3)C2=O)cc1	15.8µM*	-6.4%	0.501µM*	-5.3%	2.2%
CN[C@H](CC(C)C)C(=O)N[C@H]1C(=O)N[C@@H](CC(N)=O)C(=O)N[C@H]2C(=O)N[C@H]3C(=O)N[C@H](C(=O)N[C@H](C(=O)O)c4cc(O)cc(O)c4-c4cc3ccc4O)[C@H](O)c3ccc(c(Cl)c3)Oc3cc2cc(c3O[C@@H]2O[C@H](CO)[C@@H](O)[C@H](O)[C@H]2O[C@H]2C[C@](C)(N)[C@H](O)[C@H](C)O2)Oc2ccc(cc2Cl)[C@H]1O	-12.6%	-3.6%	?	-6.0%	-10.3%
O=C(O)Cn1cc(C(=O)c2ccccc2)c2ccccc21	-10.6%	-5.0%	-0.1%	2.4%	3.4%[38.3 µM]
CN1C(=O)C(=Cc2ccc(N3CCOCC3)o2)C(=O)N(C)C1=O	15.8µM*	2.1%	6.2%	-28.5%	-1.5%
COc1ccccc1OCC#CCN1CCCCCC1	.	.	28.2µM*	1.6%	18.3%
CN(C)C(=O)Oc1ccc(OCc2nc3ccccc3[nH]2)cc1	-0.5%	?	5.9%	11.2µM*	7.5%
COc1ccc(O)c(CN2CCCC(C(=O)c3sccc3C)C2)c1 (stereo unspecified)	.	-27.3%[46 µM]	12.6µM*	-7.7%	15.2%
Cc1nc2cc(C(=O)N3CCC4(CC3)OCCO4)ccc2n1-c1ccc(Br)cc1	8.91µM*	4.6%	?	-3.1%	-8.0%[38.3 µM]
CC1CCCN(C(=O)CN2C3CCC2CC(O)(c2ccc(F)cc2)C3)C1 (stereo unspecified)	.	.	10.9%	4.8%	24.1%
CCN(CC)c1ccc(/C=C2/C(=O)NC(=O)N(CC3CCCO3)C2=O)cc1 (stereo unspecified)	35.5µM*	3.7%	0.631µM*	-8.7%	11.4%[38.3 µM]
COC(=O)c1ccc(N2C(=O)CC(N3CCC(n4c(=O)[nH]c5ccccc54)CC3)C2=O)cc1 (stereo unspecified)	-12.6%	2.2%	10µM*	-3.0%	-3.6%[38.3 µM]
O=C1NC(=O)N(Cc2ccccc2)C(=O)/C1=C\c1ccco1	.	?	?	3.8%	10.2%
CN1CCN(c2ccc(N)cc2)CC1	-13.1%	-11.3%	31.6µM*	-13.7%	50.0%[38.3 µM]
COc1ccccc1C1=NCc2nnc(C)n2-c2ccc(Cl)cc21	28.2µM*	-11.4%	12.9%	-2.4%	9.1%
CN1CCN(c2ccc(C=O)cc2)CC1	-5.3%	11.5%	12.6µM*	-8.0%	19.5%[38.3 µM]
CCCCn1c(O)c(C(C)=NCCN2CCOCC2)c(=O)[nH]c1=O	-3.7%	-1.9%	-13.7%	-3.3%	-11.3%[38.3 µM]
SMILES	HPGD block	Lamin A splicing	ALDH1A1 inh	KinaseGlo FLuc	IMPase Li inh
Cc1ccc(Sc2ccc(C=C3C(=O)N(C)C(=O)N(C)C3=O)o2)cc1	.	.	4.47µM*	-2.8%	-4.8%
O=P1(Nc2cccnc2)COc2ccccc2OC1	7.08µM*	-0.3%	-5.1%	-2.6%	4.5%[38.3 µM]
CC(O)C(C)OC(=O)[C@@H]1C[C@@H]2c3cccc4c3c(cn4C(C)C)C[C@H]2N(C)C1 (stereo partly specified)	-15.7%	-21.8%	1.78µM*!	-3.4%	9.4%
N[C@@H](Cc1ccccc1)P(=O)(O)O	-6.1%	.	-0.9%[13.5 µM]	-0.9%[7.66 µM]	7.2%
CC1=CC(=O)OC2CC3OC4C[C@@H](C)C5OC6CC7O[C@]8(C)C/C=C\C9OC%10CC%11OC(CC(C)CO)CC(O)[C@]%11(C)OC%10CC9OC8C[C@]7(C)O[C@]6(C)CCC5OC4C[C@]3(C)OC12 (stereo partly specified)	.	.	2.82µM*	.	-1.9%
CC(C)(C)c1ccc(O)c(C[N+](C)(C)C)c1	-15.6%	.	14.8%[13.5 µM]	-5.1%[7.66 µM]	0.8%
CS(=O)(=O)c1ccc([C@H](O)[C@H](CF)NC(=O)C(Cl)Cl)cc1	-9.9%	?	7.8%[20.9 µM]	-2.7%[17.1 µM]	-0.9%
CCC(C)n1c(O)c(/C=N/Nc2ccccc2)c(=O)[nH]c1=S (stereo unspecified)	-23.2%	?	3.55µM*	-1.7%	13.8%
O=P(Nc1cccnc1)(Oc1ccccc1)Oc1ccccc1	-11.2%	2.7%	-17.4%	-4.6%	14.5%
CC(C)c1ccc2c(c1O)CCC1C3=C(CC[C@]21C)C(=O)OC3 (stereo partly specified)	-18.7%	-6.6%	-2.8%	-2.1%	11.4%
O=C1NC(=O)N(Cc2ccccc2)C(=O)/C1=C\N1CCCc2ccccc21	?	-5.9%	-1.8%	-2.5%	-8.2%
CN(C)c1ccc(N)cc1	-6.7%	.	14.1µM*	.	34.6%
C=CC(=O)OCC	-3.7%	.	7.7%	.	17.3%
COc1cccc(C(C#N)N2CCCCC2)c1O (stereo unspecified)	2.24µM*	18.2%	7.5%	-4.4%	18.3%[38.3 µM]
O=c1[nH]c(=O)n(Cc2ccco2)c(O)c1C=NCc1ccco1	28.2µM*	?	10µM*	-0.8%	2.5%[38.3 µM]
C/C=C/C/C=C/CCC(=O)[C@H]1O[C@H]1C(N)=O	.	.	?	.	-0.4%
Cn1c(O)c(/C=C/C=Nc2ccccc2)c(=O)n(C)c1=S	.	-17.2%	12.6µM*	.	.
C=CCc1c(C)[nH]c(=S)c(C#N)c1C	3.98µM*	7.8%	4.47µM*	5.4%	-22.5%[38.3 µM]
